Reference: PubChem BioAssay (NCI)
About 83,000 compounds went through this panel and 20% of them were active in at least one assay; those are over-represented in the sample as a whole.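 For each line, cells grew in 96-well plates with the test compound present at a single concentration for 48 hours.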 The source made the active and inactive calls. The calls were made as follows: active = growth percent below 10; inactive = the rest.

System: HL-60(TB) leukemia
Assay: NCI-60 one-dose screen, 48 h (100 = growth as untreated, 0 = no growth, -100 = all killed)
Details: 10 µM unless noted

SMILES | growth
CC(=O)Cc1nsc(NC(=O)c2ccoc2COc2ccccc2)n1 | 98.5% (inactive)
CCN1CCN(Cc2ccc(NC(=O)Nc3cccc(-n4ccc5c(NC(=O)c6ccccc6)nccc54)c3)cc2C(F)(F)F)CC1 | 112% (inactive)
CN(C)c1ncc(-c2ccc(C(F)(F)F)cc2)c(NC2CCCCCC2)n1 | 39.8% (inactive)
COc1cc(OC)cc(C2C(C#N)=C(N)Oc3c2ccc2ccc(O)cc32)c1 (stereo not given) | -23.8% (active)
CC1=C(/C=C/C(C)=C/C=C/C(C)=C/C(=O)Nc2ccc(O)cc2)C(C)(C)CCC1 | -32.3% (active)
ClC1=C2NC=NC2n2c(nnc2-c2ccc(Cl)cc2)N1 (stereo not given) | 118% (inactive)
CC1(c2ccc(Cl)cc2)OC(=O)CC(=O)O1 | 74.7% (inactive)
CNC(=O)c1cc(Oc2ccc3nc(NC(=O)NC(C)C)sc3c2)ccn1 | 47.8% (inactive)
CC1(C)CC2(C)OC2C2(C1)N=NC(=Nc1ccccc1)O2 (stereo not given) | 85.2% (inactive)
CC1=NN(c2ccc(S(=O)(=O)O)cc2)C(=O)C1N=Nc1ccc(-c2ccc(N=Nc3ccc(OS(=O)(=O)c4ccc(C)cc4)cc3)c(S(=O)(=O)O)c2)cc1 (stereo not given) | 108% (inactive)
CCOC(=O)c1nc2c3ccccc3cnn2c1C(=O)c1ccc(OC)cc1 | 102% (inactive)
COc1c2occc2c(OC)c2c(=O)c(-c3cc(-c4ccc(F)cc4)c(C#N)c(N)n3)c(C)oc12 | 54.7% (inactive)
O=C(C[C@]1(O)C(=O)Nc2ccc(Br)cc21)c1ccco1 | 107% (inactive)
COc1ccc(Cn2cc3c(c2-c2ccccc2)CCc2cnoc2-3)cc1 | 4.48% (active)
CCN(CC)CCCC(C)NCCCNc1cccc2cccnc12 (stereo not given) | -5.92% (active)
O=c1oc2ccc(-c3ccc(F)cc3F)cc2c(=O)n1-c1cccc(C(F)(F)F)c1 | -33.3% (active)
Cc1ncc(-c2ccnc(Nc3ccc(S(C)(=O)=O)cc3)n2)n1C(C)C | -43.2% (active)
COC(c1ccccc1)C(Br)C(=O)c1ccccc1 (stereo not given) | 79.1% (inactive)
CCOC(=O)N1CCc2c(sc3nc4nc[nH]n4c(=O)c23)C1 | 103% (inactive)
Cc1cc(NC(=O)c2cnc(N3CCN(CCOCCOCCOCCOCCC(=O)N[C@H](C(=O)N4C[C@H](O)C[C@H]4C(=O)N[C@@H](C)c4ccc(-c5scnc5C)cc4)C(C)(C)C)CC3)cn2)c2ncccc2c1 | -21.1% (active)

SMILES | growth
CCNc1ccc2ccccc2c1N=Nc1ccc(N=Nc2ccccc2)cc1 | 108% (inactive)
O=[N+]([O-])c1cc([N+](=O)[O-])c(N2CCCC2)cc1NN=C(c1ccc(O)cc1)c1ccc(O)cc1 | 122% (inactive)
Oc1ccc2ccccc2c1N=Nc1ccccn1 | -32.4% (active)
COc1ccc(C(O)c2cc3c(N)c(C(=O)Nc4cccc(Cl)c4C)sc3nc2C)cc1 (stereo not given) | -51% (active)
CC(C)Cn1cnc2c(NCn3nc(-c4cc(Cl)cc(Cl)c4Cl)n(/N=C/c4ccc(Cl)cc4)c3=S)nc3ccccc3c21 | 93.3% (inactive)
CC(=O)O[C@@H]1CC2C(C)(C)CCCC2(C)C2=C1C(=O)C(C(C)C)=CC2=O (stereo not given in full) | 1.18% (active)
Cc1cc(N2CCCCCC2)nc(NC2CCCC(Nc3ccnc4cc(Cl)ccc34)C2)n1 (stereo not given) | -71.3% (active)
c1ccc2sc(SSN3CC4CCC(CC4)C3)nc2c1 | 89.3% (inactive)
O=c1oc2ccc(I)cc2c(=O)n1-c1ccc(I)cc1F | -49.1% (active)
COc1cc2cc(Oc3ccc(NC(=O)Nc4cc(C(F)(F)F)cc(C(F)(F)F)c4)cc3)c(C)nc2cc1OCCN1CCCCC1 | -2.13% (active)
Nc1cc(-c2ccccc2)ccc1O | 49.7% (inactive)
O=c1[nH]c2cc(O)ccc2n2cc3c(F)cccc3c12 | 25.5% (inactive)
CC(=O)OC(C(=O)c1ccccc1)c1ccccc1 (stereo not given) | 114% (inactive)
NNC(=O)CNC(=O)Nc1n[nH]c(=S)s1 | 107% (inactive)
CSc1nc2ncncc2[nH]1 | 91.2% (inactive)
C=C1C(=O)O[C@H]2[C@H]1CC/C(COC(=O)CCCc1c[nH]c3ccccc13)=C\CC[C@@]1(C)O[C@@H]21 | 2.97% (active)
COc1ccc(-c2cc3c(oc2=O)-c2ccccc2OC3OC(C)=O)cc1 (stereo not given) | 85.8% (inactive)
NC1=NC(c2ccccc2OS(=O)(=O)c2ccc(Br)cc2)n2c(nc3ccccc32)N1 (stereo not given) | 69.7% (inactive)
COc1cc(Cl)cc(-c2nn(C(=O)NS(=O)(=O)c3ccccc3)cc2-c2ccncc2)c1 | 94.3% (inactive)
Cc1nc2cccc(NCCCCC(=O)NO)c2c(=O)n1-c1ccccc1 | 42.8% (inactive)
